# Results taken from PubChem BioAssay (EPA / NIEHS).
# Values joined by “and” are separate entries in the source; they are usually repeats but may differ in a detail not shown here. Identical values can stand only once. Records with an inconclusive call do not appear. Where a structure was tested more than once in an assay, its records may differ in their call. Active and inactive are the calls of the source. The calls were made as follows: active = hit-call score of the fitted dose curve at least 0.9, where 1 is the maximum; inconclusive = response in the unintended direction; inactive = score below 0.9.
# Key:
# [1] = biological target: Cellular tumor antigen p53 (Homo sapiens) (UniProt P04637); assay: TOX21_p53_BLA_p5_ratio: Tox21 HCT-116 p53 Agonism Beta-lactamase Assay, Ratio, Phase 5 (AID 2283599)
# Summary of the method: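 Beta-lactamase reporter ratio (blue 460 nm over green 530 nm, 405 nm excitation) after 2 h CCF4-AM loading, in HCT-116 cells exposed 16 h at 37 C to compounds pinned at 217-fold dilution. Increases relative to DMSO baseline scored.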
# [2] = TOX21_p53_BLA_p5_viability: Viability Assessment in the Tox21 HCT-116 p53 Agonism Beta-lactamase Assay, Phase 5 (AID 2283600)
# Summary of the method: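 Workflow: seed 4000 cells per well, wait 5 h, add compounds (DMSO, 217-fold dilution), incubate 16 h, load CCF4-AM 2 h, add CellTiter-Glo, read luminescence after 30 min.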
# [3] = biological target: Cellular tumor antigen p53 (Homo sapiens) (UniProt P04637); assay: TOX21_p53_BLA_p4_ratio: Tox21 HCT-116 p53 Agonism Beta-lactamase Assay, Ratio, Phase 4 (AID 2283601)
# Summary of the method: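 Signal is the blue/green (460nm/530nm) ratio of cleaved versus uncleaved CCF4-AM substrate, read after 2 h substrate loading. Cells were HCT116 carrying the p53-responsive beta-lactamase reporter, dosed 16 h at 37C, 5% CO2; CellTiter-Glo measured in parallel.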
# [4] = Tanguay_ZF_120hpf_MORT_legacy: (Legacy) Oregon State University Tanguay Lab 120 Hour Post-fertilization zebrafish Assay for Mortality (AID 2283633)
# Summary of the method: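 5D WT zebrafish, chorion removed 4 hpf; 1 embryo/well from 6 hpf; static exposure to 120 hpf, 28C, dark, sealed. Final DMSO 0.64%. Readout: binary mortality, brightfield, 24 + 120 hpf; DMSO as negative control.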
# [5] = Tanguay_ZF_120hpf_YSE_legacy: (Legacy) Oregon State University Tanguay Lab 120 Hour Post-fertilization zebrafish Assay for Yolk Sac Edema (AID 2283634)
# Summary of the method: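 Dechorionate (pronase, 4 hpf) → place one 6 hpf embryo per well → static compound exposure, sealed and foil-covered, 28C, to 120 hpf → record yolk sac edema as present or absent. Final DMSO 0.64%.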
# [6] = Tanguay_ZF_120hpf_EYE_legacy: (Legacy) Oregon State University Tanguay Lab 120 Hour Post-fertilization zebrafish Assay for Eye Malformation (AID 2283636);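 also: binary presence or absence of eye malformation scored by brightfield in 120 hpf larvae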
# Summary of the method: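 Binary brightfield scoring of eye defects at 120 hpf after static exposure from 6 hpf of single pronase-dechorionated wild-type embryos (28C, 0.64% DMSO). Non-mortality endpoints omitted where embryos died; fit vs DMSO.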
# [7] = Tanguay_ZF_120hpf_SNOU_legacy: (Legacy) Oregon State University Tanguay Lab 120 Hour Post-fertilization zebrafish Assay for Snout Malformation (AID 2283637)
# Summary of the method: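 Binary snout-malformation call at 120 hpf in wild-type 5D embryos, chorion removed by pronase, under static exposure from 6 hpf at 28C (0.64% DMSO). Embryos dying by 24 or 120 hpf excluded.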
# [8] = Tanguay_ZF_120hpf_JAW_legacy: (Legacy) Oregon State University Tanguay Lab 120 Hour Post-fertilization zebrafish Assay for Jaw Malformation (AID 2283638)
# Summary of the method: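 Steps: dechorionate 4 hpf embryos (pronase); plate 1/well at 6 hpf; add test chemical, 0.64% DMSO final; seal, cover, hold at 28C statically to 120 hpf; score jaw defect presence/absence microscopically. Dead embryos not scored.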
# Sequence of Cellular tumor antigen p53 (Homo sapiens) (P04637 whole entry, looked up): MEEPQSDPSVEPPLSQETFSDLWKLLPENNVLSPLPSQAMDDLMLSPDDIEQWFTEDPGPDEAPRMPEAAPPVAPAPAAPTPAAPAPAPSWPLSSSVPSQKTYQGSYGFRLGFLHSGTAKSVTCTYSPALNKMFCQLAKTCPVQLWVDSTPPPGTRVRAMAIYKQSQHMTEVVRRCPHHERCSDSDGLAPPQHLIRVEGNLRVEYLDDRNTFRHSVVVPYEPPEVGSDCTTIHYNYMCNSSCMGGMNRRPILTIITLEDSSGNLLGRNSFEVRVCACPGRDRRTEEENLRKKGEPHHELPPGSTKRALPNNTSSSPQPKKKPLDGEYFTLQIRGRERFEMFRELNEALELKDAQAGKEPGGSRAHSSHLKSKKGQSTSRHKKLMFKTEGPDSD
compound,measurement,setting,value
CC(=O)CCc1ccc(O)cc1,outcome,[1],inactive
same,outcome,[2],inactive
same,outcome,[3],inactive
CCOC(=O)C(=O)OCC,outcome,[1],inactive
CC(=O)CC(C)(C)C1CCCCC1,outcome,[1],inactive
same,outcome,[2],inactive
same,outcome,[3],inactive
CCc1cccc(O)c1,outcome,[1],inactive
same,outcome,[2],inactive
same,outcome,[3],inactive
C=C(C)CCCC(C)CCO (stereo not drawn),outcome,[1],inactive
CC(C)CCCC(C)(C)O,outcome,[1],inactive
same,outcome,[2],inactive
Cc1cccc(O)c1,outcome,[1],inactive
same,outcome,[2],inactive
CC/C=C\CCOC(=O)C(C)C,outcome,[1],inactive
COc1ccccc1O,outcome,[1],inactive
same,outcome,[2],inactive
same,outcome,[3],inactive
CCNC(=S)NCC,outcome,[1],inactive
same,outcome,[2],inactive
same,outcome,[3],inactive
NC(N)=S,outcome,[1],inactive
same,outcome,[2],inactive
same,outcome,[3],inactive
CC(=O)OC/C=C(C)/C=C/C=C(C)/C=C/C1=C(C)CCCC1(C)C,outcome,[1],inactive
same,outcome,[2],inactive
same,outcome,[3],inactive
CC(=O)c1ccc2ccccc2c1,outcome,[1],inactive
same,outcome,[2],inactive
same,outcome,[3],inactive
C[C@]12CC[C@@H]3c4ccc(O)cc4CC[C@H]3[C@@H]1CC[C@@H]2O,AC50,[1],31.7 µM (active) and 34.6 µM (active)
same,outcome,[1],inactive
same,outcome,[2],inactive
same,AC50,[3],31.4 µM (active) and 17.7 µM (active) and 15.6 µM (active)
same,outcome,[4],inactive
same,outcome,[5],inactive
same,outcome,[6],inactive
same,outcome,[7],inactive
same,outcome,[8],inactive
CCCO,outcome,[1],inactive
same,outcome,[2],inactive
CCCCCCCCCCCCCC(=O)OCC,outcome,[1],inactive
same,outcome,[2],inactive
COc1ccccc1NC(=O)CC(C)=O,outcome,[1],inactive
same,outcome,[2],inactive
same,outcome,[3],inactive
CCCCCCCCCCCCN1CCOCC1,outcome,[1],inactive
same,outcome,[2],inactive
CCCCCCCCCCOC(=O)c1ccccc1C(=O)OCCCCCCCC,outcome,[1],inactive
C[C@H](CCC(=O)O)[C@H]1CC[C@H]2[C@@H]3CC[C@@H]4C[C@H](O)CC[C@]4(C)[C@H]3CC[C@]12C,AC50,[1],18.2 µM (active)
same,outcome,[1],inactive
same,AC50,[2],16.3 µM (active)
same,outcome,[3],inactive
CC(C)(O)C(=O)c1ccc(OCCO)cc1,outcome,[1],inactive
same,outcome,[2],inactive
NCCN1CCNCC1,outcome,[1],inactive
same,outcome,[2],inactive
same,outcome,[3],inactive
CN1CCc2cccc3c2[C@H]1Cc1ccc(O)c(O)c1-3,AC50,[1],86.8 µM (active)
same,outcome,[1],inactive
same,outcome,[2],inactive
same,AC50,[3],67.3 µM (active)
same,outcome,[3],inactive
CC(CCO)CC(C)(C)C (stereo not drawn),outcome,[1],inactive
same,outcome,[2],inactive
same,outcome,[3],inactive
CCCCCCCCCC(=O)OCC,outcome,[1],inactive
same,outcome,[2],inactive
same,outcome,[3],inactive
CC(C)Cc1ccc(C(C)C(=O)O)cc1 (stereo not drawn),outcome,[1],inactive
same,outcome,[2],inactive
O=S1(=O)CC=CC1,outcome,[1],inactive
same,outcome,[2],inactive
same,outcome,[3],inactive
CC/C=C\CCOC(C)OCC (stereo not drawn),outcome,[1],inactive
O=S1(=O)CC(Cl)(Cl)C(Cl)(Cl)C1,AC50,[1],39.4 µM (active)
same,AC50,[2],6.87 µM (active)
same,AC50,[3],39 µM (active)
N#CCCCC(C#N)CCC#N (stereo not drawn),outcome,[1],inactive
CCCCCCCCCCCCCCCCCC(=O)OCCCCCCCCCCCCCC(C)C,outcome,[1],inactive
same,outcome,[2],inactive
CC/C=C\C#N,outcome,[1],inactive
O=C(O)c1ccco1,outcome,[1],inactive
same,outcome,[2],inactive
O=Cc1ccccc1O,outcome,[1],inactive
same,outcome,[2],inactive
CCOC(=O)C=Cc1ccccc1,outcome,[1],inactive
same,outcome,[2],inactive
CCOC(=O)CC1(C)OCC(C)O1 (stereo not drawn),outcome,[1],inactive
same,outcome,[2],inactive
CC(C)C(=O)c1ccccc1,outcome,[1],inactive
CCC(C)COC(=O)CC(C)C (stereo not drawn),outcome,[1],inactive
same,outcome,[2],inactive
same,outcome,[3],inactive
CC(C)N1C(=O)c2ccccc2C1=O,outcome,[1],inactive
same,outcome,[2],inactive
same,outcome,[3],inactive
FC(F)(F)c1ccc(Cl)c(Cl)c1,outcome,[1],inactive
same,outcome,[2],inactive
same,outcome,[3],inactive
CC(=O)CCC=C(C)CCC=C(C)C,outcome,[1],inactive
same,outcome,[2],inactive
same,outcome,[3],inactive
c1ccc2scnc2c1,outcome,[1],inactive
same,outcome,[2],inactive
same,outcome,[3],inactive
NC(N)=NC(N)=NCCc1ccccc1,outcome,[1],inactive
same,outcome,[2],inactive
same,outcome,[3],inactive
C=CC(C)(CCC=C(C)C)OC(=O)CC (stereo not drawn),outcome,[1],inactive
same,outcome,[2],inactive
same,outcome,[3],inactive
ClCCOCCOCCCl,outcome,[1],inactive
same,outcome,[2],inactive
same,outcome,[3],inactive
C=COCC1CCC(COC=C)CC1 (stereo not drawn),outcome,[1],inactive
same,outcome,[2],inactive
same,outcome,[3],inactive
CCCC(O)C(CC)CO (stereo not drawn),outcome,[1],inactive
same,outcome,[2],inactive
same,outcome,[3],inactive
COc1ccc(C(C)=O)cc1,outcome,[1],inactive
same,outcome,[2],inactive
same,outcome,[3],inactive
NCCCOCCOCCOCCCN,outcome,[1],inactive
same,outcome,[2],inactive
same,outcome,[3],inactive
CCCCCC(=O)O[C@]1(C(C)=O)CC[C@H]2[C@@H]3CCC4=CC(=O)CC[C@]4(C)[C@H]3CC[C@@]21C,outcome,[1],inactive
same,outcome,[2],inactive
same,outcome,[3],inactive
C=C(C)C(=O)OCCC[Si](OC)(OC)OC,outcome,[1],inactive
same,outcome,[2],inactive
same,outcome,[3],inactive
CCCCCCOC(C)=O,outcome,[1],inactive
same,outcome,[2],inactive
same,outcome,[3],inactive
O=C(O)C1=NN(c2ccc(S(=O)(=O)O)cc2)C(=O)C1,outcome,[1],inactive
same,outcome,[2],inactive
same,outcome,[3],inactive
CC(C)(C)c1cccc(O)c1,outcome,[1],inactive
same,outcome,[2],inactive
same,outcome,[3],inactive
CC(=O)OC(C)(C)C1CC=C(C)CC1 (stereo not drawn),outcome,[1],inactive
same,outcome,[2],inactive
same,outcome,[3],inactive
CC/C=C\CCCCO,outcome,[1],inactive
same,outcome,[2],inactive
same,outcome,[3],inactive
CCC(=O)OC(C)(C)C1CC=C(C)CC1 (stereo not drawn),outcome,[1],inactive
same,outcome,[2],inactive
same,outcome,[3],inactive
[O-]/[N+](=N\O)c1ccccc1,outcome,[1],inactive
same,outcome,[2],inactive
same,outcome,[3],inactive
CN(C)C,outcome,[1],inactive
same,outcome,[2],inactive
same,outcome,[3],inactive
